# Sampled rows, rich in hits. Any-hit rate of the full collection: about 2.2%.
# HTR5A inv ctr – counter-screen for OPRM1-OPRD1 inverse agonists: human HTR5A inverse agonism; P47898; HTR5A cell line, luminescence; inhibition, % at 9.3 µM; 340,000 compounds, 0.083% hits; AID 504634; in the data active = inhibition mostly above about 23%, no sharp cut-off; inactive = mostly below about 18%;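 note: 0% = cells with DMSO and 100% = no-cell wells with DMSO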
# MOR-DOR ag – agonists of human mu-delta opioid receptor heterodimerization; 340,000 compounds, 0.3% hits; AID 504326; activation, % at 9.3 µM; P35372+P41143; cells, OPRM1-OPRD1 heterodimerization, luminescence; in the data active = activation above about 18%;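 note: 0% = vehicle-treated cells and 100% = reference agonist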
# MOR-DOR inv ag – inverse agonist of human OPRM1-OPRD1 heterodimerization. P35372+P41143. cell-based MOR-DOR heterodimer luminescence, inverse agonism. inhibition, % at 9.3 µM. 340,000 compounds, 0.21% hits; in the data active = inhibition above about 22%, passing the limit was not always enough;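 note: 0% = cells with DMSO and 100% = wells without cells with DMSO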
# sPLA2-III inh – Inhibits HGIII-sPLA2 liposome hydrolysis, primary screen; 370,000 compounds, 0.56% hits; QFRET BODIPY PC-A2 liposome hydrolysis, fluorescence; Q9NZ20; inhibition, % at 12.2 µM; AID 743126;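 active = inhibition above mean plus 3 SD of compounds lying within the high and low control bounds, cut at about 19% in these data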;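 note: 0% = median of test compound wells and 100% = no enzyme DMSO wells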
# Target sequence (Q9NZ20 whole entry, looked up): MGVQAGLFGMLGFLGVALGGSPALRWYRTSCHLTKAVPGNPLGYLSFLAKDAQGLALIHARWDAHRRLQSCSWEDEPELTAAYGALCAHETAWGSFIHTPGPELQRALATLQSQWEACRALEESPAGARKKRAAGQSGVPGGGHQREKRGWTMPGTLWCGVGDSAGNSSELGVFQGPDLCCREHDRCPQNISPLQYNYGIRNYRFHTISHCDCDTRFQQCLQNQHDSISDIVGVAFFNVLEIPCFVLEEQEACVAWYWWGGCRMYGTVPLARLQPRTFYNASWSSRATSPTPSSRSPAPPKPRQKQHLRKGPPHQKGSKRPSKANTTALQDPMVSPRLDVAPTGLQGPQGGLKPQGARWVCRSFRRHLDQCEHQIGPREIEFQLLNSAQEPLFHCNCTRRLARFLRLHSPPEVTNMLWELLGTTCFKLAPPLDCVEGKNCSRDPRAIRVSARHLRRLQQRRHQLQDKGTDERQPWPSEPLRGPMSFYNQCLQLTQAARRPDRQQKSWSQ
# HTR5A ag ctr – counter-screen for OPRM1-OPRD1 agonists: human HTR5A agonism. HTR5A agonist assay, luminescence, cell-based. 340,000 compounds, 0.61% hits. activation, % at 9.3 µM. P47898. AID 504692; in the data active = activation mostly above about 9.5%, no sharp cut-off; inactive = mostly below about 7.6%;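 note: 0% = cells with vehicle only and 100% = reference agonist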
# HTR2A ag – agonists of mouse serotonin 5-HT2A receptor (HTR2A); CHO-K1 mHTR2A beta-arrestin complementation, luminescence; percent of 30 µM serotonin response; activation, % at 7.6 µM; 360,000 compounds, 0.66% hits; P35363;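 active = activation above a run cutoff, the mean activation of all tested compounds plus 3 SD, cut at about 14% in these data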;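 note: 0% = plate median of compound wells and 100% = 30 µM serotonin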
# MOR ag counter – counter-screen for mouse HTR2A agonists: human mu opioid receptor agonists. shares compounds with HTR2A ag. U2OS OPRM1 beta-arrestin PathHunter, luminescence; DMSO 0%, DAMGO 9.3 µM 100%. activation, % at 9.3 µM. 2,300 compounds, 5.3% hits;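 active = mean activation above the mean of DMSO-only wells plus 3 SD, cut at about 0.5% in these data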
# m5-HT2A ag conf – mouse HTR2A agonism confirmed; CHO-K1 PathHunter beta-arrestin recruitment, luminescence; DMSO 0%, 30 µM serotonin 100%; shares compounds with HTR2A ag; activation, % at 7.6 µM; 2,300 compounds, 19% hits;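 active = mean activation across triplicates above the hit threshold derived in the original primary screen, cut at about 15% in these data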
# An asterisk follows results filed as active; . = not tested or not shown.
SMILES,HTR5A inv ctr,MOR-DOR ag,MOR-DOR inv ag,sPLA2-III inh,HTR5A ag ctr,HTR2A ag,MOR ag counter,m5-HT2A ag conf
O=C(NC1CCCCN(Cc2cccc(C(F)(F)F)c2)C1=O)c1ccc(F)cc1 (stereo not given),.,.,.,-2,.,.,.,.
O=C(CSc1ccccc1)Nc1nc2ccccc2[nH]1,-22,0,0,1,11,1,.,.
COc1ccc(NC(=O)c2ccc(NC(=O)c3nc4nc(C)cc(C)n4n3)cc2)cc1,-22,3,-19,5,2,15*,-1,-4
O=C(Nc1ccc2c(c1)OCCO2)C(CCc1ccccc1)N(Cc1ccccc1)Cc1ccccc1 (stereo not given),.,.,.,-10,.,18*,-1,-6
CCOC(=O)C1(CC2CC2)CCN(Cc2ccc(OC)cc2F)CC1,17,16,-107,-9,-7,-3,.,.
Cc1ccccc1CN1CCN(CC2CC3C=CC2C3)CC1 (stereo not given),-8,1,-6,-2,5,-7,.,.
Cc1cccc(-n2ncc3c2CCCC3NC(=O)CCN2CCCO2)c1C (stereo not given),-12,-2,12,1,-3,16*,-1,2
CN(Cc1ccccc1)N=Nc1nc[nH]c1C(N)=O,.,.,.,-3,.,17*,0,-3
CCOc1ccc(OCC(=O)NCc2n[nH]c(=O)c3ccccc23)cc1,13,-2,12,3,2,16*,-1,-1
N#Cc1cccc(-c2ccccc2C(=O)NC2CCCCN(Cc3ccc(Cl)cc3)C2=O)c1 (stereo not given),.,.,.,-3,.,.,.,.
COc1cccc(NC(=O)NC2CCCCN(Cc3ccccc3C)C2=O)c1 (stereo not given),.,.,.,-7,.,.,.,.
COC(=O)C1CN(Cc2cn(CCC3OCCO3)nn2)CCS(=O)(=O)N1Cc1ccc(OC)cc1 (stereo not given),.,.,.,7,.,.,.,.
CCOC(=O)CCCNC(=O)OC1CC2CC1[C@H]1CCCCN1[C@H]2Cc1ccccc1 (stereo not given in full),.,.,.,-8,.,.,.,.
CC(OC(=O)c1cnccn1)C(=O)Nc1nc(-c2cccc([N+](=O)[O-])c2)cs1 (stereo not given),3,0,-1,8,-1,5,.,.
O=C(NC1CCCCC1)N1CCNCC1,4,-2,11,-1,-1,14*,-1,-2
CN(c1ccccc1C(=O)Nc1ccccc1C(=O)NCc1ccco1)S(C)(=O)=O,-22,-2,8,1,7,14*,-1,-5
COc1ccc(C(=O)Nc2cc(Cl)c(Br)cc2C(=O)O)cc1,.,.,.,-22,.,.,.,.
CCCCCOC(=O)C1=C(C)Nc2nnnn2C1c1ccccc1Cl (stereo not given),-25,14,-78,-29,2,19*,0.5*,2
CC1CN(C)C(C)c2c1oc1ccc([N+](=O)[O-])cc21 (stereo not given),8,4,-20,-3,0,22*,0,4
CCOc1ccc(CCNC(=O)c2ccc3c(=O)[nH]c4c(C(=O)NC(C)C)sc(=S)n4c3c2)cc1,8,0,2,-1,-2,19*,-1,0
C=C(C)c1cccc(C(C)(C)NC(=O)N2CCC(C)CC2)c1,1,-2,10,-1,0,19*,0,10
CCC(=O)OCC(=O)N=c1sccn1Cc1ccccc1Cl,10,-1,3,8,-5,4,.,.
O=S1(=O)CC2c3ccc(F)cc3CN2CN1C1CCCC1 (stereo not given),.,.,.,17,.,.,.,.
O=C(C1CCC(CNc2c(N3CCCCC3)c(=O)c2=O)CC1)N1CCCCC1 (stereo not given),1,-1,3,-4,0,19*,0,3
CCS(=O)(=O)N1CCC(C(=O)NCCCN2CCN(c3ccccc3F)CC2)CC1,-14,0,1,1,5,16*,-1,54*
SMILES,HTR5A inv ctr,MOR-DOR ag,MOR-DOR inv ag,sPLA2-III inh,HTR5A ag ctr,HTR2A ag,MOR ag counter,m5-HT2A ag conf
COc1ccc(Nc2nc(N)nc(CN3CCOCC3)n2)cc1,20,-1,7,7,0,-3,.,.
COC(=O)CN1C(c2ccc(Cl)cc2)=Nc2ccc(Cl)cc2C1c1ccccc1 (stereo not given),9,9,-47,9,-3,15*,0,-1
Cc1[nH]c(=O)[nH]c(=O)c1S(=O)(=O)N1CCCC(C(=O)N2CCC(Cc3ccccc3)CC2)C1 (stereo not given),-3,-2,9,-9,1,19*,-1,-4
COCCCNC(=O)c1ccc(Cn2c(=O)c3ccccc3n(CC(=O)NCCc3ccc(OC)c(OC)c3)c2=O)cc1,6,-3,18,9,-2,-2,.,.
O=C(N[C@H](C(=O)N1CCC[C@H]1C(=O)NC1CCCC1)C1CCCCC1)c1ccco1,.,.,.,6,.,.,.,.
CC(C)C(=O)NC(c1cccs1)c1cc([N+](=O)[O-])c2cccnc2c1O (stereo not given),-26,2,-12,.,2,-2,.,.
NC(c1csc(Nc2nccc(C(F)(F)F)n2)n1)C1CCCCC1 (stereo not given),.,.,.,11,.,-4,.,.
CCN(CC)CCOC(=O)/C=C/c1ccccc1,-12,-3,14,10,1,-3,.,.
O=C(c1ccco1)N1CCN(c2c(-c3ccccc3)c3cc(Cl)ccc3[nH]c2=O)CC1,-2,2,-10,-10,6,52*,1.3*,24*
COC(=O)[C@]12C[C@H](CC(=O)N3CCOCC3)C(=O)N(Cc3ccc(Cl)cc3Cl)C1=C[C@H](C(C)(C)C)O[C@@H]2C,.,.,.,-8,.,.,.,.
Cc1ccc(C2Nc3ccccc3NC3=C2C(=O)CC(C)(C)C3)c(O)c1 (stereo not given),-4,-2,7,-1,1,0,.,.
C=CCN1C(=O)c2n[nH]c(COC)c2C1c1ccc(F)cc1 (stereo not given),.,.,.,4,.,.,.,.
CC(C)(C)SC(=O)CC1NS(=O)(=O)OC2CCCCC12 (stereo not given),4,1,-5,2,-1,23*,0,-4
CC(C)(C)c1ccc(S(=O)(=O)NC(=O)C2(C)CCN2C(=O)C2(c3ccccc3)CC2)cc1 (stereo not given),.,.,.,-17,.,18*,-1,-2
CSc1ccc(CNc2ccc(C)c(C)c2)cc1,10,7,-41,9,-4,1,.,.
O=C(Nc1ccccc1)C(O)C(O)C(=O)Nc1ccccc1 (stereo not given),8,-1,4,4,-2,24*,-1,-3
C=CCOC(=O)N[C@@H](c1cccc(OC)c1)[C@@H](C)/C=C/CC(=O)O,.,.,.,5,.,.,.,.
CC(C)c1cc(NCC2CCCO2)n2c(nc3ccccc32)c1C#N (stereo not given),-6,-1,5,5,3,17*,0.8*,25*

# Source: PubChem BioAssay
